These results are taken from PubChem BioAssay AID485297 (National Center for Advancing Translational Sciences (NCATS), 2010).

In all, about 320,000 compounds went through this assay and about 9,100 (2.8%) were called active. Roughly 3% stayed inconclusive and do not appear here. The entries come from a sample that favours actives as a whole. Unmarked numbers belong to inactive results. Calls follow the shape of the dose curve; as a rule, active = well fitted activation curve with a large enough effect; inconclusive = small, poorly fitted or top-dose-only effect; inactive = no such curve, though single readings can be large or run the other way.
Potency is read from the fitted curve at half-maximal effect.

This experiment in a line: qHTS Assay for Rab9 Promoter Activators. Also: nearly all actives have a fitted effect of over 60% in size. As to activation, negative = inhibition: % of control where 0% means no effect. Conditions: Huh7 Rab9 promoter-luciferase reporter, luminescence, 24 h; series mostly up to 9.22 µM; activation, negative = inhibition: at the top concentration. The method in brief: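 Huh7 cells stably carrying a Rab9 promoter-luciferase reporter, 1500 cells per well in OP-MEM I with 10% FBS, treated with compound 24 hours at 37C. Luciferase activity read by luminescence after 10 minutes with Amplite reagent.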
For `CN1CCN(S(=O)(=O)c2cccc(C(=O)Nc3sccc3C#N)c2)CC1`, the “activation, negative = inhibition” value is 12.5%.
For the compound `O=C(Nc1nc(-c2cccnc2)cs1)c1ccccc1F`, the Potency was 3.55 µM (active).
`Cc1ccc(S(=O)(=O)N2CCOCC2)cc1NC(=O)COC(=O)c1cnccn1`: the “activation, negative = inhibition” value is -6.99%.
In the case of `O=C(NC(=S)NC1CCCCC1)c1ccc(Cl)cc1`, the “activation, negative = inhibition” value was 8.27%.
The same measure, in the same setting: then `CCCC(NCC(=O)Nc1ccccc1C(=O)NC1CC1)c1ccccc1` (stereo unspecified), with -6.07%; and `O=C(OCC(=O)N1CCc2ccccc21)c1ccc([N+](=O)[O-])cc1`, with -11.6%.
As to `CN(Cc1ccccc1)C(=O)CSc1nc2ccccc2[nH]1`, the “activation, negative = inhibition” value is 27.5%.
Regarding `Cc1ccc(NC(=O)NC(=O)c2ccccc2)cc1F`, the Potency was 0.398 µM (active).
`O=C(COC(=O)CCCSc1nc2ccccc2[nH]1)Nc1ccc(Oc2ccccc2)cc1`: the “activation, negative = inhibition” value was 4.96%.
For the compound `Cc1ccc(NC(=O)CCNC(=O)c2ccc([N+](=O)[O-])cc2)cc1S(=O)(=O)N1CCOCC1`, the “activation, negative = inhibition” value was -3.65%.
Still for that read-out and setting: in the case of `O=C(CCNC(=O)c1ccccc1Cl)NCc1ccco1` it was -3.14%.
On to `Cc1cc2nc(SCCN3CCOCC3)[nH]c2cc1C`, for which the Potency was 3.55 µM (active).
In the case of `Cc1c(C(C)CCCO)oc(=O)c2c1Oc1c(C)c(C(C)C[C@@H](C)O)oc(=O)c1C2` (stereo partly specified), the “activation, negative = inhibition” value was 2.36%.
Still for that read-out and setting: then `CCCN(CCC)CC(O)COc1ccccc1C(=O)Nc1ccccc1` (stereo unspecified), with 6.94%; and `Cc1ccc(C(=O)Nc2c(C#N)c(C)c(C)n2Cc2ccccc2)cc1`, with 2.99%.
For the compound `Fc1ccccc1/C=N/n1c(-c2cccnc2)n[nH]c1=S`, the “activation, negative = inhibition” value was -6.18%.
Regarding `CC(C)C(=O)OCC(=O)Nc1ccc2c(c1)CCC2`, the “activation, negative = inhibition” value was 2.2%.
`Cc1cccc2cc3c(N)c(C(=O)N4CCCc5ccccc54)sc3nc12`: the “activation, negative = inhibition” value is -25.2%.
On to `O=C(Nc1ccc2c(c1)OCCO2)C1CCCC1`, for which the “activation, negative = inhibition” value is 27.1%.
With `CCc1nnc(NC(=O)CCCSc2nc3ccccc3[nH]2)s1`, the “activation, negative = inhibition” value is 8.44%.
Turning to `Cc1nc(C)c(C(=O)Nc2ccc(C)c(F)c2)o1`, the “activation, negative = inhibition” value was 0.598%.
For `Cn1c(=O)n(Cc2ccco2)c(=N)c2c3c(sc21)CCCC3`, the “activation, negative = inhibition” value is -5.28%.
Regarding `Cn1c(-c2ccc(C(F)(F)F)cc2)cc2onc(-c3ccccc3)c2c1=O`, the Potency was 0.447 µM (active).
For the compound `COc1cccc(CNC(=O)CN2C(=O)NC(Cc3ccccc3)(c3ccccc3)C2=O)c1` (stereo unspecified), the “activation, negative = inhibition” value was -1.37%.
With `Cc1cc(-c2n[nH]c(=S)n2/N=C/C(Br)=C/c2ccccc2)n[nH]1`, the “activation, negative = inhibition” value is 8.77%.
As to `OCCCN1c2ccccc2Nc2nnc(-c3ccccc3)cc21`, the Potency was 2 µM (active).
In the case of `Cc1cc(C)nc(N2CCC(C(=O)Nc3ccc4c(c3)OCCO4)CC2)n1`, the “activation, negative = inhibition” value was -0.255%.
As to `O=C(NCC1(N2CCCCC2)CCCCC1)c1ccc(NS(=O)(=O)c2ccc(F)cc2)cc1`, the “activation, negative = inhibition” value is -7.35%.
On to `CCN(CC)C(=O)c1sc2nc(-c3ccccc3)ccc2c1N`, for which the Potency was 1.78 µM (active).
For `O=C(Nc1ccncc1)c1c(F)cccc1F`, the “activation, negative = inhibition” value is -4%.
With `CCCC(=O)Nc1nc2ccc(NC(=O)c3c(F)c(F)c(OC)c(F)c3F)cc2s1`, the “activation, negative = inhibition” value is -20.9%.
For the compound `Cc1cccc(NC(=O)NC(=S)NC(=O)c2ccccc2)c1`, the “activation, negative = inhibition” value is 7.34%.
Take `CC(=O)Nc1ccc(/C=N/NC(=O)c2cccs2)cc1`: the Potency was 1.26 µM (active).
With `Nc1c(C(=O)NCc2ccccc2)sc2nc3c(cc12)C(=O)CCC3`, the “activation, negative = inhibition” value was 12.7%.
Take `O=C(CSc1nc2ccccc2[nH]1)Nc1nc(-c2ccccc2)c(-c2ccccc2)o1`: the “activation, negative = inhibition” value was -1.39%.
As to `CC1CCCCC1NC(=O)NC(=O)COC(=O)C1=NN(c2ccccc2)C(=O)CC1` (stereo unspecified), the “activation, negative = inhibition” value was -5.06%.
Consider `Cc1ccc(-n2nc(C)c(C(=O)O)c2-n2cccc2)cc1`, for which the “activation, negative = inhibition” value was 1.68%.
With `CC(C)Nc1ccc(-n2nc3ccccc3[n+]2[O-])cc1`, the Potency was 0.501 µM (active).
As for `Cc1cc(=O)oc2cc(NC(=O)C(C)Oc3ccccc3)ccc12` (stereo unspecified), the “activation, negative = inhibition” value is -2.66%.
For the compound `CC(C)CNC(=O)c1cc(-c2ccc(Br)cc2)on1`, the Potency was 3.55 µM (active).
Turning to `Cc1ccc(NC(=O)CN(C)S(=O)(=O)c2cnc[nH]2)cc1C`, the “activation, negative = inhibition” value was -11.6%.
`Cc1ccc(NC(=O)Nc2ccc3oc(C)nc3c2)cc1`: the Potency is 1.58 µM (active).
Consider `CSCCC(NC(=O)COc1ccccc1)C(=O)N(C)CC(=O)Nc1ccc(C)cc1` (stereo unspecified), for which the “activation, negative = inhibition” value is -4.82%.
For the compound `O=C(NC1CCCC1)c1ccc(Br)s1`, the “activation, negative = inhibition” value is -0.617%.
Regarding `Cc1cccc(C)c1NC(=O)COC(=O)c1c(C)nn(-c2ccccc2)c1C`, the “activation, negative = inhibition” value was 0.602%.
For the compound `S=C(NCc1ccc(Cl)cc1)NC1CCCCC1`, the “activation, negative = inhibition” value was -0.0365%.
Regarding `COc1cccc2cc(C(N)=O)/c(=N\NC(=O)c3ccccc3)oc12`, the Potency was 3.55 µM (active).
Turning to `O=C(COc1ccc2oc3c(c2c1)CCCC3)Nc1ccccn1`, the Potency was 1.58 µM (active).
With `O=C(NCc1ccco1)c1cccn2c(=O)c3c4c(sc3nc12)CCCC4`, the “activation, negative = inhibition” value is 0.504%.
On to `O=C(NCc1cccc(Cl)c1)C1=CC=CN2CCS(=O)(=O)N=C12`, for which the “activation, negative = inhibition” value is 0.411%.
Consider `CC(C)C(=O)Nc1ccc2oc(=O)ccc2c1`, for which the “activation, negative = inhibition” value was -3.96%.
Same read-out and setting: then `CC1(C)O[C@@H]2[C@H](O1)[C@@H](CO)O[C@H]2n1c(N2CCCCC2)nc2c(N)ncnc21`, with 1.48%.
Take `COc1ccc(CNC(=O)COC(=O)c2ccc(C)c(S(=O)(=O)N3CCOCC3)c2)cc1OC`: the “activation, negative = inhibition” value was -4%.
As to `CCOC(=O)N1CCN(S(=O)(=O)c2ccc3c(c2)C(C)C(=O)N3)CC1` (stereo unspecified), the “activation, negative = inhibition” value was -0.385%.
Same read-out and setting: then `CC(C)N(C(=O)CN1CCN(S(=O)(=O)c2ccc(Br)s2)CC1)C(C)C`, with -4.44%; and `COc1cc(C(=O)NNC(=O)CN2C(=O)NC3(CCCC3)C2=O)cc(OC)c1OC`, with 3.35%.
